Laboratory results: article PMC4336329 (PLoS ONE, 2015)
About 14,000 (4.5%) of roughly 310,000 compounds showed an effect of 50% or more. The effect is printed as a negative number. This excerpt belongs to a sample that is enriched for strong results.

These compounds were tested against human ether-à-go-go-related gene (hERG) potassium channel (human, UniProt Q12809) (assay: primary screen, population patch clamp on CHO cells stably expressing hERG; higher = less effect of the substance).
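Further: peak tail current of the secondary pulse compared with the same well before compound.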

human ether-à-go-go-related gene (hERG) potassium channel, sequence (Q12809 whole entry, looked up): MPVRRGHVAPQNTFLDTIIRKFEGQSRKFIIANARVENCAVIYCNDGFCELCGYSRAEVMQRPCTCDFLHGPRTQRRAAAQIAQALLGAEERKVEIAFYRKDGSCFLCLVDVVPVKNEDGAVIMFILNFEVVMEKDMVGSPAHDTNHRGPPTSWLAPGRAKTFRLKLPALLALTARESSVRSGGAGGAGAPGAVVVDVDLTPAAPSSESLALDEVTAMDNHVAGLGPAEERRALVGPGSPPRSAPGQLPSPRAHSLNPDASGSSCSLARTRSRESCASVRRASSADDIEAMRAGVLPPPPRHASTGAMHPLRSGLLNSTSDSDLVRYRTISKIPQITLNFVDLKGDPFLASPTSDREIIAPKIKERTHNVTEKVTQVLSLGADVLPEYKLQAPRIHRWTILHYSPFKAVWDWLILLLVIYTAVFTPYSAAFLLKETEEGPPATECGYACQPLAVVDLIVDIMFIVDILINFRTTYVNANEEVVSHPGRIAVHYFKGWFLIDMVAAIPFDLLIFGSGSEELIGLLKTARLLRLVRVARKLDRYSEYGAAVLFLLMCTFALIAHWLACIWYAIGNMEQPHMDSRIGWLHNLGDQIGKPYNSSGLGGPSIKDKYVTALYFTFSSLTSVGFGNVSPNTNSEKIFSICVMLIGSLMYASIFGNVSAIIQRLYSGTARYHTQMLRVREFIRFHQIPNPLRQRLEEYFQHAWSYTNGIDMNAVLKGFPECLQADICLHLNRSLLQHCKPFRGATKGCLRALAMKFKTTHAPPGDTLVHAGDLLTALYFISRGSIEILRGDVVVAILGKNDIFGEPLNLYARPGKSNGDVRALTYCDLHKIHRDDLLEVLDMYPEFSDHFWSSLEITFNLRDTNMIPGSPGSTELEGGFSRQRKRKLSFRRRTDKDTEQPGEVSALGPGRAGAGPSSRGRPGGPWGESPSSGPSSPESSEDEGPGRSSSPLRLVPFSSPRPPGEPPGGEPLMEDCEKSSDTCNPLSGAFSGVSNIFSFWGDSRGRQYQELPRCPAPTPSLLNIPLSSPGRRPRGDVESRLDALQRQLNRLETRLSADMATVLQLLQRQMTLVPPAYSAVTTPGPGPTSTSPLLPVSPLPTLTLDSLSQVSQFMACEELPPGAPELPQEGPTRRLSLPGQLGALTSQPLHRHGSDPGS

First: CN1CC(=O)NC1=NC(=O)C12CC3CC(CC(C3)C1)C2
Second: CCOC(=O)CSc1nc(N)cc(=O)[nH]1
The “hERG current change (%, negative = inhibition) at 10uM” value of the first is lower: -8.73% for the first, 7.78% for the second.

First: Cl.Clc1cccc(Cl)c1CNC1CCCC1
Second: CC(C)NC(=O)C1CCN(C(=O)C(C(=O)c2ccccc2)n2cc(Cl)ccc2=O)CC1 (stereo not shown)
The “hERG current change (%, negative = inhibition) at 10uM” value of the first is higher: 13.5% for the first, 6.17% for the second.

Compared with `CC(=O)c1ccc(N(C(=O)Cn2nnc3ccccc32)C(C(=O)NCc2ccccc2)c2ccccn2)cc1` (stereo not shown), `Cc1ccc(N(C(=O)Cn2nnc3ccccc32)C(C(=O)NCc2ccccc2)c2ccccn2)cc1` (stereo not shown) is higher in “hERG current change (%, negative = inhibition) at 10uM” value: -73.2% for the first, -45.5% for the second.

Compared with `CC(=O)c1cccc(N(C(=O)Cn2nnc3ccccc32)C(C(=O)NCc2ccccc2)c2ccccn2)c1` (stereo not shown), `Cn1c(=O)c(C(=O)COC(=O)c2cc(-c3ccco3)nc3ccccc23)c(N)n(Cc2ccccc2)c1=O` is higher in “hERG current change (%, negative = inhibition) at 10uM” value: -39% for the first, -12.2% for the second.

First: COc1ccc(Cc2nc3ccc(C(=O)N(C)CCCN4CCOCC4)cc3o2)cc1
Second: COc1ccc(OCC(=O)Nc2ccc3c(c2)nc(CCN2CCC(C)CC2)n3C)cc1
The “hERG current change (%, negative = inhibition) at 10uM” value of the first is higher: 10% for the first, -75.4% for the second.

First: Cc1cc(Nc2ccc3c(c2)OCCO3)c2cccc(C)c2n1.Cl
Second: Cc1cc(Nc2ccc3c(c2)OCCO3)c2ccccc2n1.Cl
The “hERG current change (%, negative = inhibition) at 10uM” value of the first is higher: -40.7% for the first, -56.1% for the second.

Going from `Cc1cc(Nc2ccc3c(c2)OCCO3)n2nc(C)nc2n1` to `Cc1cc(C)c(C#N)c(Nc2ccc3c(c2)OCCO3)n1`, the “hERG current change (%, negative = inhibition) at 10uM” value rises from -9.32% to 5.17%.

Going from `CCOc1cccc(C(=O)Nc2ccc3c(c2)OCCO3)c1` to `CCOc1ccc(C(=O)Nc2ccc3c(c2)OCCO3)cc1`, the “hERG current change (%, negative = inhibition) at 10uM” value falls from 3.35% to -1.74%.

First: Cc1ccc2nc(C)cc(Nc3ccc4c(c3)OCCO4)c2c1.Cl
Second: Cc1cc(Nc2ccc3c(c2)OCCO3)c2cc(Cl)ccc2n1.Cl
The “hERG current change (%, negative = inhibition) at 10uM” value of the first is lower: -58.2% for the first, -52.6% for the second.

Compared with `Cc1cc(C)n2c(Nc3ccc4c(c3)OCCO4)c(-c3ccccc3)nc2n1`, `Cc1cc(C(=O)Nc2ccc3c(c2)OCCO3)c2ccccc2n1` is higher in “hERG current change (%, negative = inhibition) at 10uM” value: -16.7% for the first, 18.4% for the second.

Compared with `CCOc1ccc2nc(C)cc(Nc3ccc4c(c3)OCCO4)c2c1.Cl`, `Cc1cc(C)c(C(N)=O)c(Nc2ccc3c(c2)OCCO3)n1` is higher in “hERG current change (%, negative = inhibition) at 10uM” value: -72.4% for the first, 0.162% for the second.

Compared with `O=C(COc1ccc(F)cc1Cl)Nc1ccc(N2CCOCC2)cc1N1CCOCC1`, `Cc1cc(C(=O)Nc2ccccc2N2CCOCC2)c(C)o1` is lower in “hERG current change (%, negative = inhibition) at 10uM” value: -10.2% for the first, -18.1% for the second.

Going from `Cc1ccc(C2(C)NC(=O)N(CC(=O)N(Cc3ccccc3)C(C)(C)C)C2=O)cc1` (stereo not shown) to `CN(Cc1ccccc1)C(=O)c1[nH]cnc1C(=O)NCc1ccc(CNC(=O)OC(C)(C)C)cc1`, the “hERG current change (%, negative = inhibition) at 10uM” value falls from -1.1% to -6.68%.

Going from `Cc1nccn1CC(=O)N/N=C/c1cc(Br)cs1` to `CC(=O)Nc1ccc2c(c1)nc(CCN1CCC(C)CC1)n2C`, the “hERG current change (%, negative = inhibition) at 10uM” value rises from 6.58% to 8.83%.

First: Cc1ccc(C)c(Cn2cnc3c(nnn3-c3ccc(F)cc3)c2=O)c1
Second: Cc1ccc(-n2cccn2)c(CN2CCCC(CNC(=O)c3ccc(F)cc3)C2)c1 (stereo not shown)
The “hERG current change (%, negative = inhibition) at 10uM” value of the first is higher: -2.53% for the first, -75.5% for the second.

First: O=[N+]([O-])c1ccc(/C=C/c2ccc3ccccc3n2)cc1
Second: COc1ccccc1NC(=O)COc1ccc(/C=N/NS(=O)(=O)c2ccc(C)cc2)cc1
The “hERG current change (%, negative = inhibition) at 10uM” value of the first is lower: 5.95% for the first, 20.1% for the second.

Going from `Cc1cc(C)c(CN2CCN(C(=O)Cn3ccc(NC(=O)OCc4ccccc4)nc3=O)CC2)c(C)c1` to `CC(=O)N1CCN(Cc2nc3cc(NC(=O)COc4cccc(C)c4)ccc3n2C)CC1.Cl`, the “hERG current change (%, negative = inhibition) at 10uM” value falls from -5.55% to -15.3%.

Going from `COc1ccc(N(CC(=O)NCC2CCCO2)S(=O)(=O)c2ccc(C)cc2)cc1OC` (stereo not shown) to `Cc1ccc(S(=O)(=O)NCCNC(=O)c2ccc(C)nc2)cc1`, the “hERG current change (%, negative = inhibition) at 10uM” value falls from -3.96% to -72%.

First: COC(=O)c1ccccc1C(=O)N1CCCC(CNC(=O)c2ccc(F)cc2)C1 (stereo not shown)
Second: Cc1ccccc1CC(=O)N1CCCC(CNC(=O)c2ccc(F)cc2)C1 (stereo not shown)
The “hERG current change (%, negative = inhibition) at 10uM” value of the first is higher: 11.2% for the first, -2% for the second.

First: Cc1cc(C)c(CN2CCCC(CNC(=O)c3ccc(F)cc3)C2)c(-n2cccn2)c1 (stereo not shown)
Second: CCn1ncc(CN2CCCC(CNC(=O)c3ccc(F)cc3)C2)c1C (stereo not shown)
The “hERG current change (%, negative = inhibition) at 10uM” value of the first is lower: -75.6% for the first, -1.04% for the second.

Going from `O=C(NCC1CCCN(C(=O)c2cc(Cl)ccc2F)C1)c1ccc(F)cc1` (stereo not shown) to `Cc1ccc(C(=O)NCCNC(=O)c2ccc(C)nc2)cc1`, the “hERG current change (%, negative = inhibition) at 10uM” value rises from -6.65% to 5.21%.

First: CCc1noc(C)c1C(=O)OCC(=O)N(CC)c1c(N)n(Cc2ccccc2)c(=O)[nH]c1=O
Second: COC(=O)c1ccc2c(C)c(C(C)(C)O)[nH]c2c1
The “hERG current change (%, negative = inhibition) at 10uM” value of the first is higher: 10.9% for the first, 10.3% for the second.

Compared with `Cc1ccc(C2CC(=O)NC(SCCC(C)C)=C2C#N)cc1` (stereo not shown), `Cc1ccc(OCC(=O)Nc2ccc3c(c2)nc(CCN2CCC(C)CC2)n3C)cc1` is lower in “hERG current change (%, negative = inhibition) at 10uM” value: -10.6% for the first, -70.6% for the second.

Going from `Cc1ccc(C(=O)NCCNS(=O)(=O)c2ccccc2)cn1` to `CC1CCN(CCc2nc3cc(NC(=O)Nc4ccccc4)ccc3n2C)CC1`, the “hERG current change (%, negative = inhibition) at 10uM” value falls from 12.7% to -44.4%.

Compared with `CCC(=O)Nc1ccc2c(c1)nc(CCN1CCC(C)CC1)n2C`, `Cc1cccc(OCC(=O)Nc2ccc3c(c2)nc(CCN2CCC(C)CC2)n3C)c1` is lower in “hERG current change (%, negative = inhibition) at 10uM” value: 1.48% for the first, -68.7% for the second.

Compared with `CC1CCN(CCc2nc3cc(NC(=O)COc4ccccc4)ccc3n2C)CC1`, `CC1CCN(CCc2nc3cc(NC(=O)COc4ccc(Cl)cc4)ccc3n2C)CC1` is lower in “hERG current change (%, negative = inhibition) at 10uM” value: -68.4% for the first, -74.7% for the second.

First: Cc1sc2nc(-c3cccnc3)[nH]c(=O)c2c1-c1ccccc1
Second: Clc1ccc(OCCn2ccnc2)c(Cl)c1
The “hERG current change (%, negative = inhibition) at 10uM” value of the first is higher: -4.06% for the first, -18.9% for the second.

For `CN(C)/C=N/c1[nH]ncc1C#N`, the “hERG current change (%, negative = inhibition) at 10uM” value was 16%.
